Screening data as filed in PubChem.
Shown are actives, neighbours in structure and some others; about 4.7% of the full set was active somewhere.
D1 PAM: enhances dopamine response at the human D1 receptor | P21728 | HEK293 TREx D1 cells, calcium flux, dopamine EC20 potentiation | potentiation, % at 10 µM | actives 0.036% (n = 360,000) | AID 504651; in the data active means potentiation above about 30%
Target sequence (P21728 whole entry, looked up): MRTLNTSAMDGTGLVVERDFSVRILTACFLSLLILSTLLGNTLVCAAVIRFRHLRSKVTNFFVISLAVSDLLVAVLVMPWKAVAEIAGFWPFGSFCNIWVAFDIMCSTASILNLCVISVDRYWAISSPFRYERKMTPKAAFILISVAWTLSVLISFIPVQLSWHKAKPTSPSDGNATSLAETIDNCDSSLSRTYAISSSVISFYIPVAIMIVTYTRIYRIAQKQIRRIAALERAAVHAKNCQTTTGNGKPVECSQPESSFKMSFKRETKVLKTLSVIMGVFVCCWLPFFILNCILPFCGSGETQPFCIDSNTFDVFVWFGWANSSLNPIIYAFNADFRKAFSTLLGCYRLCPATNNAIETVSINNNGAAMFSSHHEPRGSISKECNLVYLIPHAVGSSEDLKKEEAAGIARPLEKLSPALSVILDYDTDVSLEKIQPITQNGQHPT
D1 antag: human D1 dopamine receptor antagonism. activity change, negative = inhibition, % at 10 µM. P21728. AID 504652. actives 3.2% (n = 360,000). HEK293 TREx D1 cells, calcium flux, dopamine EC80; active compounds read low; in the data active means activity change below about -30%
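Kinetic fluorescence of a calcium dye serves as the read-out. D1-expressing Hek293 Trex cells, induced overnight at 30 C, are exposed to compound for 180 s before an EC80 dopamine addition, then read 180 s further.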
TRHR enhancer: TRH receptor (human) allosteric enhancement. P34981. TRHR cells, fluo-8 calcium fluorescence, EC20 TRH enhancement. enhancement, % at 2 µM. actives 0.66% (n = 360,000); in the data active means enhancement above about 30%
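TRHR-expressing cells loaded with fluo-8 calcium dye were read kinetically (ex 480/em 530) during compound addition, then stimulated with an EC20 of TRH (10 nM final). Enhancement of the Gq-mediated intracellular calcium response was scored.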
TRHR agonist: agonists of human TRH receptor; actives 0.18% (n = 360,000); AID 493084; P34981; activation, % at 2 µM; TRHR cells, calcium flux fluo-8, FDSS agonist mode
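Fluo-8-loaded TRHR cells; 10 s baseline, compound added, kinetic Ca2+ fluorescence read 1/s, agonist mode.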
D1 agonist: human D1 receptor agonism; P21728; activation, % at 2 µM; AID 504660; HEK293 T-REx D1 cells, calcium flux, agonist mode; actives 1% (n = 360,000)
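Tetracycline-induced HEK293 TREx D1 cells, force-coupled to calcium signalling, were dye-loaded with a no-wash calcium kit. Compound was pin-added after a 10 s baseline. Fluorescence was read kinetically at 1 cycle/s for 180 s, with calcium rises flagged as agonism.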
A number is an active result; – = inactive; · = no result given; ! = repeats disagree. Unless noted, no stated cut-off is given here; in the data, active means activation above about 30%; inactive means the rest.

SMILES	D1 PAM	D1 antag	TRHR enhancer	TRHR agonist	D1 agonist
C/C(=N\Nc1ccc(S(=O)(=O)Nc2ccccc2)cc1[N+](=O)[O-])c1ccncc1	–	-32.1	–	–	–
CC(C)/C=C/CN1CCCC(N2CCN(c3cccc(Cl)c3)CC2)C1 (stereo not drawn)	–	-37	–	–	–
COc1cc(Cl)c(C)cc1NC(=O)c1nn(-c2ccc(C)cc2)c(=O)n(C)c1=O	–	-98	–	–	–
CCOc1ccc(N=C2NC(=O)S/C2=C\c2ccc(N(C)C)cc2)cc1	–	–	–	–	81
CCN(CC(=O)NC(C)C)C(=O)Cc1ccc(C)c(C)c1	–	–	–	–	–
O=C1CC(c2ccsc2)Sc2ccccc2N1 (stereo not drawn)	–	-32	–	–	–
COc1cccc(N2CC(NS(=O)(=O)c3ccc4ccccc4c3)CC2=O)c1 (stereo not drawn)	–	–	–	–	31.2
N#C/C(=C\c1c(Cl)cccc1Cl)c1nc2ccccc2[nH]1	–	–	–	–	–
O=C(O)c1ccccc1-c1ccccc1C(=O)Nc1ccc(-c2nc3cc(Cl)ccc3o2)cc1	–	-30.5	–	–	–
Cc1[nH]c(=O)[nH]c(=O)c1S(=O)(=O)N1CCCC(C(=O)NCCc2ccc(Cl)cc2)C1 (stereo not drawn)	–	-35	–	–	–
O=S(=O)(c1ccc2c(c1)OCCO2)N1CCNCC1	–	–	–	–	–
CC(C)C1N=C2c3ccccc3N=C(SCC(=O)NCc3ccc(F)cc3)N2C1=O (stereo not drawn)	–	–	–	–	–
CCC(=O)N1c2ccccc2CC1C(=O)NCc1ccc(OC(C)C)cc1 (stereo not drawn)	–	–	–	–	–
COc1ccccc1NC(=O)Nc1ccc(N2CCOCC2)cc1	–	-42.6	–	–	–
Cc1cccc(OCC(=O)Nc2ccc3c(c2)nc(CCN2CCN(c4ccccn4)CC2)n3C)c1	–	-31	–	–	–
N[C@H](CSCc1ccccc1)C(=O)Nc1ccc([N+](=O)[O-])cc1	–	-33.4	–	–	–
CCCCN1CCCC1CNC(=O)c1cc(C#N)c2ccccc2c1OC (stereo not drawn)	–	-41	–	–	–
Cc1ccc(/C=C/C(=O)Nc2nn[nH]n2)o1	–	–	–	–	–
COc1ccc(-c2nnc(SCc3ccccc3F)o2)cc1	–	–	–	–	–
N#Cc1ccccc1COC(=O)c1ccc2c(c1)OCO2	–	-42	–	–	–
O=C(Nc1cc(Cl)ccc1O)c1snnc1-c1ccccc1	–	-39	–	–	–
CSc1ccc(CCNC(=O)Cn2c(C)c3cnn(-c4ccccc4)c(=O)c3c2C)cc1	–	–	–	–	–
COc1cccc(C(=O)c2c(N)c(-c3nc(-c4ccccc4)cs3)c3ccccn23)c1	–	-42.7	–	–	–
CCC(C(=O)NCCC(C)C)N(C(=O)Cn1nnc(-c2ccc(C)cc2)n1)c1cccc(O)c1 (stereo not drawn)	–	–	–	–	–
O=C(CCCc1nc2ccccc2s1)N1CCN(c2ccccc2)CC1	–	-42.7	–	–	–
SMILES	D1 PAM	D1 antag	TRHR enhancer	TRHR agonist	D1 agonist
O=Cc1c(NCc2ccccc2)c2ccccc2[nH]c1=O	–	–	–	–	–
COc1cc(S(=O)(=O)NCc2ccccc2)ccc1-n1cnnn1	·	–	–	–	–
COc1ccccc1C(=O)Nc1c(C(=O)Nc2ccccc2F)oc2ccccc12	–	–	–	–	–
CCOc1ccc(CCNC(=O)CCc2c(C)nc3cc(-c4ccccc4OC)nn3c2C)cc1	–	–	–	–	–
COc1cc(C)c(C(=O)Oc2cc(C)c(C(=O)O)c(O)c2C)c(O)c1C(=O)O	–	–	–	–	–
COc1cc(SC)ccc1C(=O)Nc1cccc(C2OCCCO2)c1	·	–	–	–	–
O=C(Cn1c(=O)ccc2cc(S(=O)(=O)N3CCCC3)ccc21)NCc1ccc(F)cc1	–	–	–	–	–
Cc1ccc(C)c(NC(=O)C2CC(=O)N(C3CCCCC3)C2)c1 (stereo not drawn)	·	–	–	–	–
Cc1ccccc1C(=O)Nc1cccc(C(=O)OCc2cc(=O)n3nc(C4CC4)sc3n2)c1	–	–	–	–	–
CN(c1ccc(C(=O)N2CCOCC2)cc1)S(=O)(=O)c1ccc(Cl)cc1	–	–	–	–	–
O=[N+]([O-])c1ccc(-c2csc(Nc3ccccc3)[n+]2Cc2ccccc2)cc1	–	-41	–	–	–
